From the supplement of paper PMC11732987, “Enantioselective OTUD7B fragment discovery through chemoproteomics screening and high-throughput optimisation” (Communications Chemistry, 2025)
Values without a mark were called inactive.

Key:
Experiment in all cases: log2 ratio of Biotin-Ahx-Ub-VS probe labelling (fragment/DMSO); higher = less target engagement (more negative = stronger competition), active = hit call of the paper (q ≤ 0.05, log2 ratio ≤ -1)
Settings in all cases: compound concentration: 200 uM; treatment time: 3 h
[1] = molecular target: USP9X (UniProt Q93008)
In short: (§1)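 Labelled DUBs from HEK293T lysate were NeutrAvidin-enriched, digested with LysC and trypsin, and run by diaPASEF LC-MS/MS. Before that, each 495 µg sample in Tris/CHAPS/IGEPAL buffer with protease inhibitors was treated in triplicate with fragment at 200 µM or vehicle for 3 h, then with Biotin-Ahx-Ub-VS at 0.5 µM final for 1 h. Values are average log2 ratios of fragment over vehicle by unpaired t-test, based on global-median-normalised Spectronaut label-free quantities from proteins with ≥2 unique peptides.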

[2] = molecular target: UniProt O00487
In short: as §1

[3] = molecular target: UniProt O00507
In short: as §1

[4] = molecular target: UniProt P51784
In short: as §1

[5] = molecular target: T1, UniProt Q5T2D3
T1 sequence (whole entry): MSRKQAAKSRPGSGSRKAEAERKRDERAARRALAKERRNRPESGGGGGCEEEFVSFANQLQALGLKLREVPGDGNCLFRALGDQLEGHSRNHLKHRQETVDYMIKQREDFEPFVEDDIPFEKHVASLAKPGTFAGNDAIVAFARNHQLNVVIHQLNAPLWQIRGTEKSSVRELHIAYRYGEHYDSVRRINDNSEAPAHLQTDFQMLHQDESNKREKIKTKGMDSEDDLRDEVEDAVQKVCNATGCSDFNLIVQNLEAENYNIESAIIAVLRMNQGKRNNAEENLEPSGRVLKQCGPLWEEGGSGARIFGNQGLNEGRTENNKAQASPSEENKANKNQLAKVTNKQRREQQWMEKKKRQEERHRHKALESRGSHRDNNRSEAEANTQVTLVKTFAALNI
In short: as §1

[6] = molecular target: T2, UniProt Q8TE49
T2 sequence (whole entry): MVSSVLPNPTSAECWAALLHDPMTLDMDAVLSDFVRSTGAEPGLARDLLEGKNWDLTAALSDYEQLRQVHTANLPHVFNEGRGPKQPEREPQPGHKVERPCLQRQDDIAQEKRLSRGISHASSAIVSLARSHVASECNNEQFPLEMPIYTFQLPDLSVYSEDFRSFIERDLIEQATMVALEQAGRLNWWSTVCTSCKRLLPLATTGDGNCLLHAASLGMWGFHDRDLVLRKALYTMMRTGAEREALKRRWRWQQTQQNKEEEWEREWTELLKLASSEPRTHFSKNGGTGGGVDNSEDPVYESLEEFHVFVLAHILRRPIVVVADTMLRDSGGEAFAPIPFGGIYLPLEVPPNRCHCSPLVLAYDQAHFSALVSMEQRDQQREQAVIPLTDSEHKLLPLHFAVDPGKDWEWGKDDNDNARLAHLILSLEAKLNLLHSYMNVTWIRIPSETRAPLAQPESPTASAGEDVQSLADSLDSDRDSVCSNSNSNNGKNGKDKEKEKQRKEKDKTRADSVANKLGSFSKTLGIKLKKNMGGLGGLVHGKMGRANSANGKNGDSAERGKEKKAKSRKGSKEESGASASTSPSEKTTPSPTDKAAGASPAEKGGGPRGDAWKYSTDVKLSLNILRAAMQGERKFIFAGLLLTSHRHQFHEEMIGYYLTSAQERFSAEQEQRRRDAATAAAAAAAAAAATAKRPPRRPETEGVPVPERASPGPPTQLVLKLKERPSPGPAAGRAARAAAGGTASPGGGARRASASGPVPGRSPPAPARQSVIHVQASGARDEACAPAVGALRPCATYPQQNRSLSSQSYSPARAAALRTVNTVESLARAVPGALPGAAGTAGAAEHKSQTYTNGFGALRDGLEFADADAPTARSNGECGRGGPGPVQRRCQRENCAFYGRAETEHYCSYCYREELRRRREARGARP
In short: as §1

[7] = molecular target: T3, UniProt Q9P2H5
T3 sequence (whole entry): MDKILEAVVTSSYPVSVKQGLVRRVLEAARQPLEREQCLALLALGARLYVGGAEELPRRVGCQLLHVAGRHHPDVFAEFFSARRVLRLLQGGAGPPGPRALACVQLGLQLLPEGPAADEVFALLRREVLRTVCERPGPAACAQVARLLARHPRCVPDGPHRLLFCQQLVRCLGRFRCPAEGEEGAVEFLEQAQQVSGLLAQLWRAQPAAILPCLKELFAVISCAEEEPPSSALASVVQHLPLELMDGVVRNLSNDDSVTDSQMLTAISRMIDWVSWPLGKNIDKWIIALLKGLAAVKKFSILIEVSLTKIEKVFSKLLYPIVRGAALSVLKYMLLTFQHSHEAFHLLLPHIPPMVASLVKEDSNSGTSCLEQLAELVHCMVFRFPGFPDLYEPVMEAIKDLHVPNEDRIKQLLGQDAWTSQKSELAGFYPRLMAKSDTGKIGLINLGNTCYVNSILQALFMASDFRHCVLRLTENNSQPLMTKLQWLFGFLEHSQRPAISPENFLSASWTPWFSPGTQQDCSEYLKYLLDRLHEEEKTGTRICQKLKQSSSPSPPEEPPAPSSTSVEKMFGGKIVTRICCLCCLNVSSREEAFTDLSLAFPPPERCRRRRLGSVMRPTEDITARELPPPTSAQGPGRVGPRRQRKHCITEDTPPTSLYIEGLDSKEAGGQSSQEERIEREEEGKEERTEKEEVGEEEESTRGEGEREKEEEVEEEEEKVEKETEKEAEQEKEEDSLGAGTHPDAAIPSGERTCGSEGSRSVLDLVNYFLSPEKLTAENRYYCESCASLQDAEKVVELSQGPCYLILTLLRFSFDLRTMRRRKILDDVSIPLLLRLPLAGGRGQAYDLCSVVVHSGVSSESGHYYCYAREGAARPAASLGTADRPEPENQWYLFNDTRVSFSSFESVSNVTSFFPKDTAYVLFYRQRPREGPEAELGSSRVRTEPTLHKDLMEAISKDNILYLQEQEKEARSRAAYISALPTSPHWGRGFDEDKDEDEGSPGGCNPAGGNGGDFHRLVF
In short: as §1

[8] = molecular target: T4, UniProt Q9UGI0
T4 sequence (whole entry): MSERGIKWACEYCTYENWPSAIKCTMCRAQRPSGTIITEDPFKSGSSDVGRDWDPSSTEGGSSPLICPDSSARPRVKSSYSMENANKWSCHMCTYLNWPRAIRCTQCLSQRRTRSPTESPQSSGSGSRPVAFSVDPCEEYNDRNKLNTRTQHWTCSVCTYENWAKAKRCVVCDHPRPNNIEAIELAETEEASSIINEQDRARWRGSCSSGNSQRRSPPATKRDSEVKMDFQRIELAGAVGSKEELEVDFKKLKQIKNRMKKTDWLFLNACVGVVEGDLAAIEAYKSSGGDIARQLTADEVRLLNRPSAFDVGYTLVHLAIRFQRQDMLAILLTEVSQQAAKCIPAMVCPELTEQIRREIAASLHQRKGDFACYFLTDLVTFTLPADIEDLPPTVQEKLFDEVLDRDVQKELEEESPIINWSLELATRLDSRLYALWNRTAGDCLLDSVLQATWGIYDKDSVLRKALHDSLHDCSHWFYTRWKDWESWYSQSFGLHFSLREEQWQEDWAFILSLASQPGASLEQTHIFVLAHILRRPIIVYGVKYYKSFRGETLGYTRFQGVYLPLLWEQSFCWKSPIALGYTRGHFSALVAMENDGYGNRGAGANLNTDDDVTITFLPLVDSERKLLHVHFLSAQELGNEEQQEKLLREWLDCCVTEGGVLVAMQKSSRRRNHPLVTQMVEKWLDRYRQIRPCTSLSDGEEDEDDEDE
In short: as §1

[9] = molecular target: T5, YOD1 (UniProt Q5VVQ6)
T5 sequence (whole entry): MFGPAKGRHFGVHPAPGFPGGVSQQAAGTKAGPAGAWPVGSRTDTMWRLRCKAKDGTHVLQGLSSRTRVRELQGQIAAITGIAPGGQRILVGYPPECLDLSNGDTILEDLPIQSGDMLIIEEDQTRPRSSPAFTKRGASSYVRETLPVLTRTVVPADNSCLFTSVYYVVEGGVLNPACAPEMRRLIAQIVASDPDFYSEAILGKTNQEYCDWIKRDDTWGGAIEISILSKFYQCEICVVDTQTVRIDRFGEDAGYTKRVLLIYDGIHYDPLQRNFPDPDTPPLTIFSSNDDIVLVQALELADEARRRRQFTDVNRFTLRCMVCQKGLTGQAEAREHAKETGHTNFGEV
In short: as §1

Sequence of UniProt O00487 (O00487 whole entry): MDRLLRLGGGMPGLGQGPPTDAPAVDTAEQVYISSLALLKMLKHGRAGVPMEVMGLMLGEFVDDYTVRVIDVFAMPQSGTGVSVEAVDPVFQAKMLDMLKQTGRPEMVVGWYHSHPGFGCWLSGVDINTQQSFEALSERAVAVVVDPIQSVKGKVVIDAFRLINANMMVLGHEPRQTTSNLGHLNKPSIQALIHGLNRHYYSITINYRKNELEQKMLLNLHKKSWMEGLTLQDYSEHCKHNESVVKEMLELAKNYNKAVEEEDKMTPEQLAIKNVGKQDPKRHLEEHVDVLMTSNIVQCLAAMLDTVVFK
Sequence of UniProt O00507 (O00507 whole entry): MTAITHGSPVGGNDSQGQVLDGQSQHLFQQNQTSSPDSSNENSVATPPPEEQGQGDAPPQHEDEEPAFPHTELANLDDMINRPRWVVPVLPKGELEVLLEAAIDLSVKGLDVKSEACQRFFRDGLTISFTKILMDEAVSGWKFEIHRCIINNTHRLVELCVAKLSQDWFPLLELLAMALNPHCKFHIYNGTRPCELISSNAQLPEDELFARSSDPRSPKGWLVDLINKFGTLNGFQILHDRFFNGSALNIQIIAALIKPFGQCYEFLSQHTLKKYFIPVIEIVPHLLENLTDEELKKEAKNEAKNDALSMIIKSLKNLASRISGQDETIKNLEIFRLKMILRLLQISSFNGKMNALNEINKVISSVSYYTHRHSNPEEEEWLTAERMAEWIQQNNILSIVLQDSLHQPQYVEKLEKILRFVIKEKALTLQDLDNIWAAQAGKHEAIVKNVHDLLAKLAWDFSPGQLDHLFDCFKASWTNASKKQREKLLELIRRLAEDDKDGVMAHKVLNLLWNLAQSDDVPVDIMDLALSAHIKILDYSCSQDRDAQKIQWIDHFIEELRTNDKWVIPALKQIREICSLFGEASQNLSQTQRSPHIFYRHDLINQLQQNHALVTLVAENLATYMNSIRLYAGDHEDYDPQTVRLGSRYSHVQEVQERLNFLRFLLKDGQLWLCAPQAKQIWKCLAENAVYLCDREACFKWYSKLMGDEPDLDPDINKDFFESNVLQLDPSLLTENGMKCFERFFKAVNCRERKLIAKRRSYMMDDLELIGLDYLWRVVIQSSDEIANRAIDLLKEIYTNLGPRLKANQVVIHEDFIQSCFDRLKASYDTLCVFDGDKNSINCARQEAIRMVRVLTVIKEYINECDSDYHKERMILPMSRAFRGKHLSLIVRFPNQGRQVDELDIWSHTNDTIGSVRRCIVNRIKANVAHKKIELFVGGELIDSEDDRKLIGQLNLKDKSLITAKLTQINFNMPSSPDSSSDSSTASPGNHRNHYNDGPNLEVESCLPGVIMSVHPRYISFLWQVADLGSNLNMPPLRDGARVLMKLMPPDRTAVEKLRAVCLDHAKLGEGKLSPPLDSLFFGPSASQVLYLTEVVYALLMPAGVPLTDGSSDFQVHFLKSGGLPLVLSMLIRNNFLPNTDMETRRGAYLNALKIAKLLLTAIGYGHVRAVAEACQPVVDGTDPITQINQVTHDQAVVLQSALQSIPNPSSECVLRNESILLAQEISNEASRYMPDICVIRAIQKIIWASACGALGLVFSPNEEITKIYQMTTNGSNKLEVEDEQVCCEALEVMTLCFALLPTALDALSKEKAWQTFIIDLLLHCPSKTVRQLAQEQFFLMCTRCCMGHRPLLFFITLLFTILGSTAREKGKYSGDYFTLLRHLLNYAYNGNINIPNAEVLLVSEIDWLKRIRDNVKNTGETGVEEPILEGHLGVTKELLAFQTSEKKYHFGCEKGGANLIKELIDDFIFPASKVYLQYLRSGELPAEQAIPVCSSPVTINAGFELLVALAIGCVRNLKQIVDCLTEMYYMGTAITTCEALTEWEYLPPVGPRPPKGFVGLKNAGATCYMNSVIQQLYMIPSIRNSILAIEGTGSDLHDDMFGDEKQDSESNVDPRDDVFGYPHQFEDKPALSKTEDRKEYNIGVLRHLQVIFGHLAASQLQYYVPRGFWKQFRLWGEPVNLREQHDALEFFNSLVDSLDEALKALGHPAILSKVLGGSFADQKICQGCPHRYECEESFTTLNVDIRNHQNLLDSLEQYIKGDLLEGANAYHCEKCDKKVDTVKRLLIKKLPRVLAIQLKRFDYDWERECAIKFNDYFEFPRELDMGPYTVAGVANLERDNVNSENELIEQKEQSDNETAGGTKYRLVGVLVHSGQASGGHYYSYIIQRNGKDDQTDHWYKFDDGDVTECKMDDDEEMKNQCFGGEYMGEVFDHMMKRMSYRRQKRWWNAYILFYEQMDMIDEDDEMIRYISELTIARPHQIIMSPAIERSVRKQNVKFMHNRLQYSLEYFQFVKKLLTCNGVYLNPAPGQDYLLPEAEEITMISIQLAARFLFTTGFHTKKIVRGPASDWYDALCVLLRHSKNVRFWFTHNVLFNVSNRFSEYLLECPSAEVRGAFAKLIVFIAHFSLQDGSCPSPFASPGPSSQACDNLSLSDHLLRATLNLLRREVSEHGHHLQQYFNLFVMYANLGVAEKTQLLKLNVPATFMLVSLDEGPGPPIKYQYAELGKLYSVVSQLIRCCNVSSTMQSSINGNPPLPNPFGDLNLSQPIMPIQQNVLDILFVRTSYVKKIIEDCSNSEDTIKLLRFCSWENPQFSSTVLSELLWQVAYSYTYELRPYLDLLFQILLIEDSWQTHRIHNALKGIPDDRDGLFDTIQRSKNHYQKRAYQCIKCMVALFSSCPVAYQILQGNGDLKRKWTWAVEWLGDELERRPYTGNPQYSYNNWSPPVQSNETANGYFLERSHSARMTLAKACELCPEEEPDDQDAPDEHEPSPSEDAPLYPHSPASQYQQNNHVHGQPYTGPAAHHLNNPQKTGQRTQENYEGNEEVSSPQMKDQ
Sequence of UniProt P51784 (P51784 whole entry): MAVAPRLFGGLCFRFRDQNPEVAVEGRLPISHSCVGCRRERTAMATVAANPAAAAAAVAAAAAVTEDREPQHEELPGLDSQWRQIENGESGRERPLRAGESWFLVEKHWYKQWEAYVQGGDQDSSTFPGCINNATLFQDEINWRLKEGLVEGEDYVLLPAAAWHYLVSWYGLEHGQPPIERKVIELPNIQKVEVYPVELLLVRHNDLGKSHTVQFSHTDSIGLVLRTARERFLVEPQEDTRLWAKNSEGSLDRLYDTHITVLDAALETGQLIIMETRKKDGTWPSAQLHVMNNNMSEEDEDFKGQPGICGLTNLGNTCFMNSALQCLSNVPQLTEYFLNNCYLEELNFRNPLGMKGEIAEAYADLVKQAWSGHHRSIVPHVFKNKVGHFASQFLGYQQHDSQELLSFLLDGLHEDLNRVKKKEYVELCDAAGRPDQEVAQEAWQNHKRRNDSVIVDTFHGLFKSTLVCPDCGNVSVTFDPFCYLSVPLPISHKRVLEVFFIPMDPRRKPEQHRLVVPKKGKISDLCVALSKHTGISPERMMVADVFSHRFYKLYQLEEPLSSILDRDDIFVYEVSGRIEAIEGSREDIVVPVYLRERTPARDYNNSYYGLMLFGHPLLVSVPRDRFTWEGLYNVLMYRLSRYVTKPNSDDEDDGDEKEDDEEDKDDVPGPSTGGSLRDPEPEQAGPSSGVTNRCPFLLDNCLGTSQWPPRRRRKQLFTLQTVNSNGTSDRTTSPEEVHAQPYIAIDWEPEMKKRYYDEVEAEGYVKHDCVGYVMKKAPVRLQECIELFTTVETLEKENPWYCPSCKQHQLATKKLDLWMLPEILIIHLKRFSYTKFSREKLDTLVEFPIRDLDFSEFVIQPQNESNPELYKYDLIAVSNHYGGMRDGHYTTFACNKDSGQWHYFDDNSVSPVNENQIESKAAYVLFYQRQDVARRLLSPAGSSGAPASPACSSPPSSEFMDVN

## CCN(Cc1ccc(C#N)cc1F)C(=O)CCl
[1]
  log2 ratio of Biotin-Ahx-Ub-VS probe labelling: -0.229
[2]
  log2 ratio of Biotin-Ahx-Ub-VS probe labelling: -0.0587
[3]
  log2 ratio of Biotin-Ahx-Ub-VS probe labelling: -0.396
[4]
  log2 ratio of Biotin-Ahx-Ub-VS probe labelling: -0.331
[5]
  log2 ratio of Biotin-Ahx-Ub-VS probe labelling: -0.313
[6]
  log2 ratio of Biotin-Ahx-Ub-VS probe labelling: -0.525
[7]
  log2 ratio of Biotin-Ahx-Ub-VS probe labelling: -0.207
[8]
  log2 ratio of Biotin-Ahx-Ub-VS probe labelling: -1.27 (active)
[9]
  log2 ratio of Biotin-Ahx-Ub-VS probe labelling: -0.251
